Sampled rows, rich in hits. Any-hit rate of the full collection: about 3.5%.
MITF primary: MITF inhibitors, primary screen, biochemical, AlphaScreen, human; hit rate 0.91% among 650,000; Microphthalmia-associated transcription factor (Homo sapiens), O75030; AID 1259374, 2018; AlphaScreen MITF homodimerization, bead proximity signal; inhibition, % at 2.6 µM; in the data active = inhibition above about 50%
FBW7 activator: FBW7 E3 ligase activators, primary screen, biochemical, AlphaScreen, human; normalized activity (activation), % at 26.1 µM; hit rate 0.13% among 650,000; AID 1259310, 2017; F-box/WD repeat-containing protein 7 (Homo sapiens), Q969H0; AlphaScreen FBW7–phospho-cyclin E peptide binding, activator screen; in the data active = normalized activity above about 1.9%;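 also: purified mutant Fbw7 with reduced substrate affinity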
Target sequence (Q969H0 whole entry, looked up): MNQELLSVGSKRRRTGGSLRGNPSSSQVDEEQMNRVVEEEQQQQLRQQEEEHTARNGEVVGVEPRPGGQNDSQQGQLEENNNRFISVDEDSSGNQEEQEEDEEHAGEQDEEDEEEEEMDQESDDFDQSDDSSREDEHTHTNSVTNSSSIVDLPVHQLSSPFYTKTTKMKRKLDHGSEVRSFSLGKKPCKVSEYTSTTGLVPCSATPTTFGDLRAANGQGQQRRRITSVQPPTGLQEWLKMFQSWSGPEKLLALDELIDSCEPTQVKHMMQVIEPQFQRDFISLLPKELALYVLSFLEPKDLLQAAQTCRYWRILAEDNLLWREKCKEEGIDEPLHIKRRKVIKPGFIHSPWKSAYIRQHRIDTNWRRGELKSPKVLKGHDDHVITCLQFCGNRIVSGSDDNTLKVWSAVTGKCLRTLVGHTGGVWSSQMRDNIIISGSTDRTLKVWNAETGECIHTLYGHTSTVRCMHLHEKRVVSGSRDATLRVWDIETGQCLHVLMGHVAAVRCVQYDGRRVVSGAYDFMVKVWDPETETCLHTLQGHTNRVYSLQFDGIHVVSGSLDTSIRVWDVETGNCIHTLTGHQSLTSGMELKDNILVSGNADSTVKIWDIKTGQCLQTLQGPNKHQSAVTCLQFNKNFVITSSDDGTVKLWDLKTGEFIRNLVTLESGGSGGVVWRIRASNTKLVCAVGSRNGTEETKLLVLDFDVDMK
TEAD-YAP block: TEAD-YAP interaction inhibition, primary screen, TEAD-YAP interaction inhibitor project, luminescence, HEK-TIYL cells; TEAD-Gal4/YAP UAS-luciferase luminescence; inhibition, % at 9.12 µM; hit rate 1.4% among 640,000; AID 1259422, 2018; in the data active = inhibition above about 32%
GPR151 ag: activators of human GPR151, primary screen, cell-based, PathHunter beta-arrestin, luminescence; G-protein coupled receptor 151 (Homo sapiens), Q8TDV0; PathHunter beta-arrestin GPR151 cells; activation, % at 11.2 µM; hit rate 1% among 650,000; AID 1508602, 2020; in the data active = activation above about 4.9%
Of the large screens only hits and unclear results are named; the others gave an inactive call.

Cc1ncc(CN2CCCC(C(=O)Nc3ccc(-c4ccn[nH]4)cc3)C2)cn1 (configuration not stated)	none
CC(C)(C)C1(C)OC(=O)C(=Cc2ccc(Br)o2)C(=O)O1 (configuration not stated)	MITF primary 69
CC1CCN(C(=O)c2ccc3nc(N4C(=O)CCC4=O)sc3c2)CC1	FBW7 activator 1.9
OCCC1CCCCN1c1ccnc2c(-c3ccoc3)cnn12 (configuration not stated)	none
O=C(O)C1Nc2c(I)cccc2C2C=CCC12 (configuration not stated)	MITF primary 83
CN(C)S(=O)(=O)c1cccc(NC(=S)Nc2ccccc2C#N)c1	TEAD-YAP block 87
c1ccc(-c2nc(NCCN3CCOCC3)c3ncn(-c4ccccc4)c3n2)cc1	none
CC[n+]1ccc(/C=C2\C=CC=CN2C)cc1	none
Nc1ccc(C(=O)OCc2nc3cc4ccccc4cc3[nH]2)cc1	TEAD-YAP block 48
O=C(c1c(F)cccc1Cl)N(c1ccccc1)C1C=CS(=O)(=O)C1 (configuration not stated)	none
Cc1cc2c(cc3c(=O)n(CC(=O)N4CCCC(C)C4)nc(C)n32)s1 (configuration not stated)	none
O=C(NC1CCN(C(=O)Nc2cccc(Cl)c2)CC1)C1CCCCC1	none
COc1ccc(O)c(C2NN=C(c3ccccc3)S2)c1 (configuration not stated)	TEAD-YAP block 41.7
CC(C)n1cc(-c2cnc3ccccc3n2)cn1	TEAD-YAP block 72
COc1ccc(NC(=O)C(NC(=O)C2CCCN2C(=O)OCc2ccccc2)c2ccc(OC)cc2)cc1 (configuration not stated)	none
COc1cc(NC(=O)c2cccc(N3CCN(Cc4ccc5c(c4)OCO5)CC3)n2)cc(OC)c1OC	TEAD-YAP block 37
OC(CNc1ccc(F)cc1)COc1ccc(OCC(O)CNc2ccc(F)cc2)cc1 (configuration not stated)	none
CSc1ccc(Cl)c(C(=O)Nc2ccc(Br)cn2)c1	TEAD-YAP block 35
Cc1ccc2nc(-c3ccc(N)cc3)oc2c1	TEAD-YAP block 66
CCNC(=O)/C(C#N)=C/c1c(Oc2cc(C)ccc2C(C)C)nc2ccccn2c1=O	TEAD-YAP block 46.3
COc1ccc(C2CC(=O)Nc3cc4c(cc32)OCO4)cc1O (configuration not stated)	none
Cc1cc(C=C2C(=O)NC(=O)NC2=O)c(C)n1-c1ccc(C(=O)O)c(Cl)c1	MITF primary 54
O=C(Nc1cccnc1)c1ccc([N+](=O)[O-])cc1Cl	none
C=CCNc1cc(-c2ccccc2)nc(-c2ccccn2)n1	TEAD-YAP block 88
C=CCN1/C(=C/C=C/c2sc3ccccc3[n+]2CC=C)Sc2ccccc21	TEAD-YAP block 89
O=C(N/N=C/c1ccccc1Cl)c1cncc(Br)c1	none
O=[N+]([O-])c1ccc(/C=C/c2nc3ccccc3[nH]2)cc1	TEAD-YAP block 74.1
COc1ccc(CNC(=O)C2CC(c3ccccc3OC)=NO2)cc1 (configuration not stated)	TEAD-YAP block 48.0
Nc1nc(Nc2ccc3c(c2)OCO3)cc(Nc2nccc3ccccc23)n1	TEAD-YAP block 36
O=C(c1ccncc1)N1CCN(CCc2ccccc2)CC1	none
Cc1nc2ccc(Nc3nccc(-c4cncc(N5CCOCC5)c4)n3)cc2o1	none
O=C(Nc1sc2c(c1C(=O)O)CCCCC2)c1ccccc1F	TEAD-YAP block 56
O=C(CCC(=O)c1ccc(Cl)cc1)OC1CCCCC1=O (configuration not stated)	none
Cc1cc(C)c2[nH]c(C)c(CN3CCOCC3)c(=O)c2c1	none
CC(=O)Nc1cccc(NC(=O)c2cc([N+](=O)[O-])ccc2Cl)c1	none
CC(C)CC(=O)NCC1Cc2c(F)ccc(-c3ccncc3)c2O1 (configuration not stated)	none
CCOCCCNC(=O)c1c(N)n(CCc2ccccc2)c2nc3ccccc3nc12	none
Nc1nc2ccc(Oc3ccc4nc(N)sc4c3)cc2s1	TEAD-YAP block 32.8
CC(=O)n1cc(/C=C2/N=C(c3ccccc3)OC2=O)c2ccccc21	none
Cc1cc(C)cc(NS(=O)(=O)c2ccc3c(c2)OCCCO3)c1	none
CCc1ccc(NC(=O)CN(c2cccc(Cl)c2)S(C)(=O)=O)cc1	none
COc1cccc(N2CCN(c3c4c(nc5nncn35)CCC4)CC2)c1	TEAD-YAP block 37
O=C(N/N=C/c1ccc(O)cc1O)c1ccc2c(c1)OCCO2	TEAD-YAP block 61
CN(CC(=O)Nc1ccccc1Br)S(=O)(=O)c1cccs1	FBW7 activator 5.8
CCCNc1nc(Nc2nccc3ccccc23)nc2c1ncn2-c1ccsc1	TEAD-YAP block 65
CC1=NN(c2ccc(C(=O)O)cc2)C(=O)/C1=C\c1ccc([N+](=O)[O-])o1	MITF primary 71
COc1cccc(-n2c(SCC(=O)N3CCc4ccccc43)nnc2-c2cccnc2)c1	none
CCN(CC)C(=O)C1CCCN(c2nc(Nc3ccc(Oc4ccccc4)cc3)c3ncn(C4CCCCC4)c3n2)C1 (configuration not stated)	FBW7 activator 5.4
CSc1nc(Nc2ccnc(Nc3ccc(N4CCOCC4)cc3)c2)c(C(N)=O)s1	TEAD-YAP block 41
O=C(NCc1ccco1)c1ccc(N2CC3CC(C2)c2cccc(=O)n2C3)c(NC(=O)c2ccncc2)c1 (configuration not stated)	TEAD-YAP block 45
COc1ccc(-c2nc3cnccn3c2NC(C)(C)C)c(OC)c1	none
Cc1nc(NCCCN2CCOCC2)c2c3c(sc2n1)CCC3	none
Cc1cnn(-c2cc(N/N=C/c3ccc(O)cc3O)ncn2)c1	none
Cc1ccccc1OCc1nc2ccc(-c3ccnc(N)n3)cc2[nH]1	TEAD-YAP block 52
COc1cccc(/C=C(/C#N)c2nc(C3CC3)cs2)c1	FBW7 activator 3.5
COc1cccc(CN2CCC(N3CCCCCC3)CC2)c1OC	none
CCN(CC)C(=O)C1CCCN(c2nc3ccc(C(=O)Nc4ccc(N5CCOCC5)cc4)cc3s2)C1 (configuration not stated)	none
COc1ccc(C(=O)Nc2ccc(-c3nc4ccc(NC(=O)c5ccc(OC)cc5)cc4[nH]3)cc2)cc1	none
O=C(c1ccc(Cl)cc1)c1conc1C(=O)c1cccs1	none
Cc1ccc(C(C)C)c(OCC(=O)NC2=NCCS2)c1	none
COc1ccccc1C(=O)N1CCN(c2ccc([N+](=O)[O-])c(N3CCCCC3)c2)CC1	none
OCCC1CN(Cc2ccn[nH]2)CCN1Cc1ccccc1F (configuration not stated)	none
O=C(CSc1nnc2ccc(-c3cccnc3)nn12)N1CCCC1	none
CCOc1ccc(N/C=C/C(=O)c2ccccc2)c([N+](=O)[O-])c1	TEAD-YAP block 60
Cc1sc2nc(C3CC3)n(C3CCN(CC(=O)NC4CCCCC4)CC3)c(=O)c2c1C	none
COc1ccc(-c2cc(NCc3cccc(C(F)(F)F)c3)nc(N)n2)cn1	TEAD-YAP block 46
Cc1ncn(-c2ccc(Nc3ncc4cccc(-c5cccc(F)c5)c4n3)cc2)n1	none
